Calls of active or inactive are those of the source. Unless noted, no rule for the calls is given here.
Legend:
[1] = test system: Wnt5a (protein binding on small-molecule microarray); assay: small molecules binding Wnt5a protein – biophysical, small-molecule microarray, 635/667 nm fluorescence, primary screen (AID 1142); settings: 635 nm fluorescence, higher = more signal;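 also: fluorescence read at 667 nm with signal to noise per printed feature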
[2] = ATP-based viability of Huh7 replicon cells – cell-based, CellTiter-Glo luminescence, basal, 48 h, cytotoxicity control for HCV replication inhibitor project, primary screen (AID 1143); settings: higher = more signal, called active from +8 up or from −8 down;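 also: Huh7 hepatoma cells carrying a hepatitis C replication reporter with no stimulus; test concentration not given here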
[3] = Pseudomonas biofilm growth suppression – PAO1 strain, BacTiter-Glo luminescence, LB-PBS, primary screen (AID 1144); settings: P. aeruginosa PAO1 biofilm, 12 h, higher = more signal
[4] = basal CRE-LacZ reporter activity in PC12 – cell-based, unstimulated, primary screen (AID 1145); settings: no forskolin, luminescence, 4.5 h, higher = more signal, called active from +8 up or from −8 down
[5] = forskolin-driven CRE-LacZ activity in PC12 – cell-based, CRE-LacZ reporter, forskolin-stimulated, primary screen (AID 1146); settings: luminescence, 4.5 h, higher = more signal, called active from +8 up or from −8 down;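 also: PC12 cells with 6xCRE LacZ reporter stimulated by forskolin 10 µM; beta-galactosidase reporter signal reflecting CREB driven transcription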
[6] = biological target: Streptavidin (Streptomyces avidinii) (UniProt P22629); assay: compounds binding control protein streptavidin – biophysical, small-molecule microarray, 635/667 nm fluorescence, artefact control for SMM compound annotation, primary screen (AID 1147); settings: higher = more signal;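 also: signal reflects streptavidin binding to arrayed compounds as a control protein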
Chain of Streptavidin (Streptomyces avidinii) (P22629 whole entry, looked up): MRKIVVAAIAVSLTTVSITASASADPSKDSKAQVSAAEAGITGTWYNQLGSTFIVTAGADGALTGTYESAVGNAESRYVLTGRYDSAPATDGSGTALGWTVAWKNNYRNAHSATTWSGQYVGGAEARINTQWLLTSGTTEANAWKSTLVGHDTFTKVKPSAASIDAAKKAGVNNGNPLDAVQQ

[7] = probe aInhba binding on compound microarray – biochemical, small-molecule microarray, 635/667 nm fluorescence, primary screen (AID 1148); settings: higher = more signal;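 also: score merges 667nm spot fluorescence with signal-to-noise for antibody binding to printed compounds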
[8] = biological target: Torsin-1A (Homo sapiens) (UniProt O14656); assay: TOR1A wild-type binding on microarray – cell lysate, small-molecule microarray, lysate, 635/667 nm, primary screen (AID 1149); settings: COS7 hTOR1A-WT lysate, 635 nm fluorescence, higher = more signal
Chain of Torsin-1A (Homo sapiens) (O14656 whole entry, looked up): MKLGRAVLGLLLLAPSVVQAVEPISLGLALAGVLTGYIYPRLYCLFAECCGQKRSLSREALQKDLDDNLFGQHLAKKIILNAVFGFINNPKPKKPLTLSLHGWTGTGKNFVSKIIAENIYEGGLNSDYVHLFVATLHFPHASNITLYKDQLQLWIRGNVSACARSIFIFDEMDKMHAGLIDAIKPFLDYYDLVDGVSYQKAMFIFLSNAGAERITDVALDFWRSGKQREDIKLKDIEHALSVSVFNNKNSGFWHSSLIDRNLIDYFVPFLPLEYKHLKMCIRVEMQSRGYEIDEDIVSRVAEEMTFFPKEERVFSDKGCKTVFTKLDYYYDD

[9] = biological target: Torsin-1A (Homo sapiens) (UniProt O14656); assay: torsin A mutant lysate binding on microarrays – cell lysate, small-molecule microarray, COS7 lysate, 635/667 nm fluorescence, primary screen (AID 1150); settings: COS7 hTOR1A mutant lysate, 635 nm fluorescence, higher = more signal;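 also: score pools 667 nm emission and signal to noise measuring lysate protein binding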
[10] = test system: Sonic hedgehog protein (Shh); assay: Sonic hedgehog microarray binding compounds – biochemical, small-molecule microarray, 635/667 nm fluorescence, primary screen (AID 1151); settings: 635 nm fluorescence, higher = more signal;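 also: Shh protein binding to compounds spotted on small-molecule microarray slides; score combines spot fluorescence intensity with signal-to-noise across triplicate slides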

| SMILES | composite z-score [1] | z-score [2] | z-score [3] | z-score [4] | z-score [5] | composite z-score [6] | composite z-score [7] | composite z-score [8] | composite z-score [9] | composite z-score [10] |
| --- | --- | --- | --- | --- | --- | --- | --- | --- | --- | --- |
| COC(=O)C(CC#Cc1ccc2c(c1)[C@]1(C(=O)N2)[C@H](C(N)=O)[C@H]2C(=O)O[C@H](c3ccccc3)[C@H](c3ccccc3)N2[C@@H]1c1ccccc1OCCO)C(=O)OC | 0.151 | -6.25 (inactive) | -0.451 (inactive) | 0.362 (inactive) | -0.955 (inactive) | -0.0001 | -0.152 | 0.544 | 1.48 | 1.07 |
| C=C(CC1([C@@H](NP(=O)(c2ccccc2)c2ccccc2)[C@H]2C[C@@H]2CCCC)CC1)c1cccc(OC)c1 | 0.0445 | -1.65 (inactive) | 0.496 (inactive) | 0.0109 (inactive) | 0.276 (inactive) | 0.566 | 0.0227 | -0.547 | -0.302 | -0.836 |
| COC(=O)C1(CC(C)C)C=C2C(=C(C)C(=O)C2C)CN1 (stereo not given) | 0.392 | -0.109 (inactive) | 0.142 (inactive) | 0.0041 (inactive) | 2.32 (inactive) | 0.351 | 1.17 | 0.0384 | 0.276 | -0.645 |
| COC(=O)[C@]1(Cc2ccccc2N=[N+]=[N-])N=C(c2ccc(OCCCO)cc2)O[C@@H]1c1ccccc1CN=[N+]=[N-] | 0.65 | -3.74 (inactive) | -0.923 (inactive) | -0.137 (inactive) | 0.0992 (inactive) | 0.127 | 0.122 | 1.12 | 0.085 | 0.754 |
| COCCCNC(=O)[C@@]1(c2ccc([N+](=O)[O-])cc2)CC(=O)N(C2CCCCC2)[C@@H]1c1ccc(CO)cc1I | 0.0398 | -3.87 (inactive) | 0.239 (inactive) | 0.414 (inactive) | -0.543 (inactive) | -0.16 | 0.0575 | 0.95 | 1.39 | 1.81 |
| CC1CC/C=C\[C@H]2OC34C=CCN(CCN5CCOCC5)C(=O)[C@H]3N(C(CO)C(C)C)C(=O)[C@@H]4C2C(=O)O1 (stereo not given in full) | 0.115 | 0.211 (inactive) | 1.52 (inactive) | -0.0778 (inactive) | 0.341 (inactive) | -0.0429 | -0.128 | 1 | -0.05 | 0.795 |
| CC(C)C[C@@H]1NC(=O)[C@@H]2C[C@H](C(=O)NCCCCCNC(=O)CS)[C@H](c3ccc(O)cc3)N2C1=O | -0.025 | -4.33 (inactive) | -0.455 (inactive) | -0.809 (inactive) | -0.661 (inactive) | -0.799 | -0.045 | 1.87 | 2.08 | 1.99 |
| O=C/C=C/c1ccc(-c2ccccc2)cc1 | -0.166 | -2.73 (inactive) | 1.68 (inactive) | 2.11 (inactive) | 3.74 (inactive) | 0.175 | -0.101 | -0.0497 | 0.0552 | 0.083 |
| C=CC[C@H](OC(=O)Nc1ccc(SC)cc1)c1ccc(O)c(F)c1 | -0.171 | -0.489 (inactive) | -0.459 (inactive) | 0.31 (inactive) | 5.56 (inactive) | -0.588 | -0.285 | -0.135 | -0.151 | 0.988 |
| C=CC[C@H](O)c1ccc(O)c(F)c1 | -0.863 | -0.48 (inactive) | -0.955 (inactive) | -0.0392 (inactive) | -0.535 (inactive) | -1.39 | -0.0429 | -3.98 | -1.66 | -1.11 |
| COC(=O)[C@@]1(Cc2ccc(F)cc2)[C@H]2c3cc(C(=O)N(C)C)n(Cc4ccsc4Br)c3C[C@H]2CN1C(=O)c1ccccc1 | 2.41 | -1.49 (inactive) | 0.00128 (inactive) | 1.73 (inactive) | -0.0932 (inactive) | 1.66 | 2.03 | -0.0698 | 0.39 | -0.635 |
| O=C1NC(=O)C2C1C=CC(C(O)C(O)CO)N2Nc1ccccn1 (stereo not given) | 0.146 | 0.165 (inactive) | -0.893 (inactive) | 0.0603 (inactive) | 0.0702 (inactive) | 0.0832 | -0.168 | 0.435 | 0.344 | 0.199 |
| COCCOC(=O)N1C(=O)[C@@]2(c3cc(C#CCCO)ccc31)[C@H](c1ccc(O)cc1)N1[C@H](c3ccccc3)[C@H](c3ccccc3)OC(=O)[C@H]1[C@@H]2C(=O)NC[C@H](O)c1ccccc1 | 0.0153 | -1.64 (inactive) | -0.718 (inactive) | 0.0776 (inactive) | -0.583 (inactive) | -0.331 | 0.0101 | 0.127 | -0.0807 | 1.03 |
| C=CCNC(=O)[C@H]1[C@@H]2C(=O)O[C@@H](c3ccccc3)[C@@H](c3ccccc3)N2[C@@H](c2ccc(O)cc2)[C@]12C(=O)Nc1ccccc12 | -0.124 | -0.792 (inactive) | -0.683 (inactive) | -0.195 (inactive) | -0.0955 (inactive) | -0.642 | -0.128 | 0.64 | 0.778 | 0.279 |
| COc1ccc(-c2cc3c(c(CCc4ccccc4)n2)[Si](C(C)C)(C(C)C)O[C@H]3c2ccccc2)cn1 | -0.143 | -0.248 (inactive) | -0.113 (inactive) | 4.67 (inactive) | -0.0122 (inactive) | 0.547 | -0.0762 | -0.719 | -0.534 | 0.431 |
| O=C1O[C@H](c2ccccc2)[C@H](c2ccccc2)N2[C@H]1[C@@H](C(=O)N1CCCCCCC1)[C@]1(C(=O)Nc3ccc(C#CCCO)cc31)[C@H]2c1ccc(O)cc1 | 2.43 | -1.76 (inactive) | -0.575 (inactive) | -0.438 (inactive) | -1.23 (inactive) | 3.86 | 1.84 | 3.62 | 3.34 | 2.36 |
| C=C[C@H](C)[C@@H](OC(=O)Nc1ccc(SC)cc1)c1ccc(OCCO)cc1 | 0.179 | -2.91 (inactive) | -0.567 (inactive) | 6.08 (inactive) | -0.24 (inactive) | -0.363 | 0.36 | -0.0803 | 0.278 | 1.98 |
| COC(=O)[C@@]1(Cc2ccccc2)[C@H]2c3cc(C(=O)N(C)C)n(Cc4ccc(Cl)c(C(F)(F)F)c4)c3C[C@H]2CN1C(=O)c1ccccc1 | 0.498 | -3.79 (inactive) | 0.821 (inactive) | 0.583 (inactive) | -0.244 (inactive) | 1.56 | 0.63 | -0.172 | 0.0947 | 1.31 |
| COC(=O)[C@@]1(Cc2ccc(F)cc2)[C@H]2c3cc(C(=O)N(C)C)n(Cc4ccc(C(F)(F)F)nc4)c3C[C@H]2CN1C(=O)c1ccccc1 | 0.381 | -3.01 (inactive) | 0.857 (inactive) | 1.91 (inactive) | 1.13 (inactive) | 1.55 | 0.36 | 0.516 | 0.717 | 0.521 |
| CCOC(=O)C1=C[C@@H](C(C)(C)C)N(S(=O)(=O)c2ccc(C)cc2)[C@H]1c1ccc(OC)cc1 | 0.474 | -4.94 (inactive) | -0.0448 (inactive) | 0.238 (inactive) | 0.334 (inactive) | 1.36 | 0.0541 | 0.795 | -0.198 | 0.523 |
| C[N+](C)(C)CCCC[C@@H]1NC(=O)[C@H]2C[C@@H](C(=O)NCCCCCN)[C@@H](c3ccc(O)cc3)N2C1=O | 0.801 | -0.147 (inactive) | 0.69 (inactive) | 1.11 (inactive) | 0.466 (inactive) | 2.29 | 0.228 | 0.926 | 0.6 | 2.17 |
| NCCCCCCNC(=O)[C@@H]1C[C@@H]2C(=O)NCC(=O)N2[C@@H]1c1cccc(OCCO)c1 | 0.729 | -0.271 (inactive) | -0.584 (inactive) | 0.0205 (inactive) | -0.19 (inactive) | 1.03 | -0.0624 | 1.56 | 2.08 | 1.31 |
| C=C(C)C1CN([C@H](CO)c2ccccc2)C(=O)/C1=C\c1ccccc1 (stereo not given in full) | -0.0623 | -4.75 (inactive) | 1.3 (inactive) | 2.04 (inactive) | -0.391 (inactive) | -0.0971 | -0.0719 | 0.0321 | 0.343 | 0.633 |
| Cc1ccc(S[C@]2(C(=O)NCC(C)C)CC(=O)N(C(C)C)[C@@H]2c2ccc(CO)cc2I)cc1 | 0.241 | -1.44 (inactive) | 0.502 (inactive) | 0.0909 (inactive) | 0.205 (inactive) | -0.807 | -0.173 | -0.782 | -0.607 | -1.07 |
| CC(C)(C)OC(=O)CC[C@@]1(C(=O)N2CCOCC2)N=C(c2ccc(OCCCO)cc2)O[C@@H]1c1ccccc1CN=[N+]=[N-] | 1.14 | -0.435 (inactive) | -0.202 (inactive) | 0.311 (inactive) | -0.0177 (inactive) | 1.05 | 0.529 | 0.401 | 2.23 | -0.33 |
| C=C(C(=O)CC[C@@H](OC(=O)c1ccccc1-c1ccccc1C(=O)O)c1ccc(OCCO)cc1)C(C)C | 1.04 | 0.0006 (inactive) | -0.367 (inactive) | 3.88 (inactive) | 2.07 (inactive) | 0.0206 | -0.0468 | -0.13 | 0.261 | 2.1 |
| CC1(C)OB(/C=C\CC(OC(=O)c2ccncc2)c2ccccc2)OC1(C)C (stereo not given) | 0.496 | -0.635 (inactive) | 0.135 (inactive) | 3.3 (inactive) | 0.174 (inactive) | -0.452 | -0.383 | 0.432 | -0.232 | -0.476 |
| COc1ccc(NN2C(C(O)c3ccc(F)cc3)C=CC3C(=O)N(C4CCCCC4)C(=O)C32)cc1 (stereo not given) | 0.0942 | -0.591 (inactive) | -0.796 (inactive) | 1.24 (inactive) | 1.08 (inactive) | 1.58 | 0.112 | 0.638 | 0.197 | 0.244 |
| Cc1ccc(S[C@]2(C(=O)NCCN3CCOCC3)CC(=O)N(C(C)C)[C@@H]2c2ccc(CO)cc2I)cc1 | -0.141 | -2.88 (inactive) | -0.121 (inactive) | -0.116 (inactive) | -0.395 (inactive) | -0.676 | 0.0228 | -0.533 | -0.26 | -0.0348 |
